# Measurements taken from PubChem BioAssay AID463173 (ICCB-Longwood Screening Facility, Harvard Medical School, 2010).
# Screen size: about 52,000 compounds; about 4,300 (8.3%) were called active. This excerpt belongs to a sample that is enriched for actives. Values without a mark were called inactive. No stated cut-off is given here; in the data, active means survival mostly below about 52% (no sharp cut-off); inactive means mostly above about 56%.
# Test system: DeltatarO mutant
# Assay: growth inhibition of S. aureus wild type versus tarO mutant, primary screen, teichoic acid synthesis inhibitors, RN4220, OD600 (AID 463173)
# Settings: OD600, 18 h, hits give low values, screened at 18.75 µg/mL (by protocol)
row,SMILES,survival
1,Cc1ccc(C)c(N2CCN(C(=O)CCn3c(=O)c4cccn4c4cccnc43)CC2)c1,58%
2,CCOc1ccc(C(=O)Nc2c(C)nc(Nc3ccccc3)nc2Nc2ccccc2)cc1OCC,49% (active)
3,CCOC(=O)c1ccc(N2C(=O)c3[nH]nc(-c4ccc(OC)cc4)c3C2c2ccc(C)cc2)cc1 (configuration not stated),81%
4,CC(C)NC(=O)C(c1ccccc1)N1Cc2ccccc2C1=O (configuration not stated),101%
5,Cn1cc(S(=O)(=O)N2CCCC2)cc1C(=O)Nc1ccc(F)cc1F,77%
6,Cc1oc(-c2cccc(Br)c2)nc1CSc1nc2ncccc2[nH]1,78%
7,COc1ccccc1N1CCN(S(=O)(=O)CCNC(=O)COc2ccccc2F)CC1,83%
8,Cn1c(=O)n(CCc2ccccc2)c(=O)c2c1nc1n2CCN1c1ccc(Cl)cc1,76%
9,CC(=O)c1ccc(NC(=O)Cn2ncc3c4ccccc4n(Cc4ccccc4)c3c2=O)cc1,73%
10,CCOc1ccc(-c2cn3c(n2)sc2cc(C(=O)NCCCN4CCCCC4)ccc23)cc1,-1% (active)
11,Cc1ccc(-c2nc(C(=O)Nc3cccc(C#N)c3)c3n2CCCCC3)cc1,88%
12,N#Cc1c(-c2cccs2)cc(-c2cccs2)nc1SCc1cccnc1,65%
13,COc1ccccc1NC(=O)c1c(NCc2ccc(OC)c(OC)c2OC)sc2c1CCCC2,93%
14,CC1CCN(c2nc3ccccc3nc2C(F)(F)F)CC1,75%
15,CCC(C)Nc1nc(OC(C(F)(F)F)C(F)(F)F)nc(N(CC)CC)n1 (configuration not stated),80%
16,Cc1cccc(-n2c(SCC(N)=O)nc3ccccc3c2=O)c1,90%
17,CNC(=O)C1CCN(C(=O)N2CC(C)Oc3ccc(Cl)cc32)CC1 (configuration not stated),59%
18,Cc1cc(N2CCC(C)CC2)nc2ccc(NC(=O)/C=C/c3cccc(Cl)c3)cc12,53% (active)
19,CC(C(=O)Nc1ccccc1C(F)(F)F)n1nnc2sc3c(c2c1=O)CCCC3 (configuration not stated),81%
20,COc1cc2nc(NCCc3ccc(Cl)cc3)n3nc(-c4ccccc4)nc3c2cc1OC,51%
21,O=C(c1ccco1)c1cn(CCOc2ccc(F)cc2)c2ccccc12,99%

row,SMILES,survival
1,COc1cccc(-c2nc3c(C#N)c[nH]n3c2NC2CCC(C)CC2)c1 (configuration not stated),29% (active)
2,Fc1cccc(-c2nnn3c2nc(NC2CCCCC2)c2ccccc23)c1,59%
3,Cc1ccc(Cn2c(C)c3cnn(CC(=O)N4CCN(c5ccc(F)cc5)CC4)c(=O)c3c2C)cc1,71%
4,COc1ccc(C(=O)NCC(c2cccnc2)N2CCN(c3ccccc3F)CC2)cc1OC (configuration not stated),86%
5,N#CCNS(=O)(=O)c1ccccc1,97%
6,Cc1cccc(NC(=O)C(NS(=O)(=O)c2cccc3nsnc23)c2ccccc2)c1C (configuration not stated),95%
7,COc1ccc(OC)c(CCNc2nc3ccccc3c3nc(-c4cccnc4)nn23)c1,112%
8,CCN(Cc1ccccc1)c1ncnc2c1nnn2C,57%
9,COc1ccc(CNC(=O)c2cc3c(s2)-c2ccccc2OC3)cc1,64%
10,CCCn1c2ccccc2c2cnn(CC(=O)NCC3CCN(Cc4ccccc4C)CC3)c(=O)c21,55%
11,COc1ccc(O)c(C2Nc3ccccc3-n3c(-c4ccccc4)c4c(=O)n(C)c(=O)n(C)c4c32)c1 (configuration not stated),3% (active)
12,CC1CCC(NC(=O)c2cc3c(Cl)nc4ccccc4c3s2)CC1 (configuration not stated),87%
13,O=C(NCCc1ccc(Cl)cc1)c1ccc2c(c1)N(Cc1ccc(F)cc1Cl)C(=O)CS2,49%
14,COc1ccccc1C(=O)N1c2ccccc2C(C)(c2ccc(Cl)cc2)CC1(C)C (configuration not stated),0% (active)
15,COc1cccc(Cc2nc3ccccc3nc2SCC(=O)N2CCCCC2C)c1 (configuration not stated),79%
16,Cn1cc(C(=O)N2CCN(c3cccc(C(F)(F)F)c3)CC2)c2c3ccccc3n(C)c2c1=O,20% (active)
17,CCc1cccc(C)c1Nc1c(-c2cccc(O)c2)nc2sccn12,105%
18,CC(C)c1ccc(CNc2n[nH]c(-c3ccco3)n2)cc1,80%
19,CC(C(=O)NCc1ccccc1)N1Cc2ccccc2C1=O (configuration not stated),95%
20,CN1CCc2nc3sc(C(=O)Nc4c(F)cccc4F)c(N)c3cc2C1,153%
21,Cc1ccc(C)c(NC(c2ccccc2)c2nnc(-c3ccccc3F)o2)c1 (configuration not stated),4% (active)

row,SMILES,survival
1,CSCCC(NS(=O)(=O)c1ccc2c(c1)oc(=O)n2C)C(=O)N1CCN(c2cccc(Cl)c2)CC1 (configuration not stated),72%
2,COc1ccc(-c2[nH]c(-c3ccc(C)cc3)nc2SCC(=O)NCC2CCCO2)cc1 (configuration not stated),82%
3,Cc1ccc(NC(=O)COCc2cc(-c3cccs3)on2)cc1Cl,57%
4,Cc1cc(C)c2oc(-c3ccc(Cl)c(NC(=O)c4cccs4)c3)nc2c1,55% (active)
5,CC(C)C(NS(=O)(=O)c1ccc2c(c1)oc(=O)n2C)C(=O)NCCc1ccccc1 (configuration not stated),89%
6,Cc1ccc(Cl)cc1N(C)C(=O)c1cc2c(Cl)nc3ccccc3c2s1,54%
7,Cc1nc2sccn2c(=O)c1S(=O)(=O)Nc1ccc(N2CCOCC2)cc1,62%
8,CCC(C(=O)Nc1ccc(C)c(Cl)c1)n1c(=O)c(-c2ccccc2NC(C)=O)nc2ccccc21 (configuration not stated),63%
9,Cc1cc(Cl)ccc1NC(=O)CN(c1ccccc1Br)S(C)(=O)=O,55%
10,COc1cccc(-c2cc(C(F)(F)F)n3nc(C)c(-c4ccccc4)c3n2)c1,79%
11,CCC(C)OC(=O)/C(C#N)=C\c1ccc(-c2ccccc2Cl)o1 (configuration not stated),58% (active)
12,O=C(Nc1ccc(Br)cc1)C1CCCN(S(=O)(=O)c2ccc(Br)s2)C1 (configuration not stated),82%
13,COc1ccc(-c2cc(C(=O)OC(C)C(=O)c3ccccc3)c3cccc(Cl)c3n2)cc1 (configuration not stated),76%
14,COc1ccc(Cl)cc1C(=O)CSc1nnnn1C1CCCCC1,93%
15,CCOc1ccc(-n2c(=O)c3c(C)c(C)sc3n(Cc3ccc(C(C)(C)C)cc3)c2=O)cc1,52% (active)
16,COc1cccc(CNC(=O)Cn2c(=O)c3cccn3c3ccc(F)cc32)c1OC,103%
17,CCC(=O)N1CCN(C(=O)CC)C1c1ccccc1,93%
18,COc1ccc(C(CNC(=O)COc2ccc(Cl)c(C)c2)N2CCOCC2)cc1 (configuration not stated),63%
19,O=C(c1ccc(F)cc1)n1nc(-c2ccc(Cl)cc2)nc1NCc1ccco1,70%
20,Cc1ccc(CNC(=O)C2CCN(c3nc4ccccc4n(C)c3=O)CC2)cc1,87%
